“And” between values parts separate entries of the source, which are not always exact repeats. Identical values can stand only once. The campaign covered roughly 5,500 compounds. About 2,000 (36%) were called active. Not shown: some 18% with an inconclusive outcome. No stated cut-off is given here; in the data, active means normalized growth mostly below about 0.91 (no sharp cut-off); inconclusive means no clear call, values can overlap the other calls; inactive means mostly above about 0.92. Some of the results follow.
Test: chemical genetic growth profiling, strain panel (AID 1159580);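 further: tested at 20 µM; growth read once vehicle control cultures reached saturation at 30 °C; 1 = growth at the plate median or of vehicle wells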
Settings: S. cerevisiae deletion strains, growth OD

Measured: normalized growth

O=C(O)c1ccccc1O
inactive: locus YAL013W, strain DEP1, stronger effect = lower value 1.01 | locus YAL021C, strain ccr4, stronger effect = lower value 0.985 | locus YAL026C, strain drs2, stronger effect = lower value 0.984 | locus YAL030W, strain snc1, stronger effect = lower value 0.992 | locus YBL061C, strain skt5, stronger effect = lower value 0.979 | locus YBR009C, strain hhf1, stronger effect = lower value 0.996 | locus YBR021W, strain FUR4, stronger effect = lower value 0.994 | locus YBR023C, strain chs3, stronger effect = lower value 0.995 | locus YBR171W, strain sec66, stronger effect = lower value 0.996 | locus YBR229C, strain ROT2, stronger effect = lower value 1 | locus YBR231C, strain swc5, stronger effect = lower value 0.975 | locus YBR279W, strain paf1, stronger effect = lower value 0.979 | locus YCL011C, strain gbp2, stronger effect = lower value 0.983 | locus YCL016C, strain dcc1, stronger effect = lower value 1.01 | locus YCL029C, strain bik1, stronger effect = lower value 1.01 | locus YCL069W, strain vba3, stronger effect = lower value 0.994 | locus YCR088W, strain abp1, stronger effect = lower value 0.981 | locus YDL005C, strain med2, stronger effect = lower value 0.973 | locus YDL035C, strain GPR1, stronger effect = lower value 1.01 | locus YDL040C, strain nat1, stronger effect = lower value 0.969 | locus YDL074C, strain BRE1, stronger effect = lower value 1.03 | locus YDL101C, strain DUN1, stronger effect = lower value 1.01 | locus YDL134C, strain PPH21, stronger effect = lower value 1.01 | locus YDL185W, strain tfp1, stronger effect = lower value 0.992 | locus YDL192W, strain arf1, stronger effect = lower value 1.01 | locus YDR001C, strain nth1, stronger effect = lower value 0.955 | locus YDR069C, strain doa4, stronger effect = lower value 0.975 | locus YDR101C, strain arx1, stronger effect = lower value 1.01 | locus YDR137W, strain rgp1, stronger effect = lower value 0.997 | locus YDR159W, strain sac3, stronger effect = lower value 0.976 | locus YDR162C, strain NBP2, stronger effect = lower value 1.01 | locus YDR195W, strain ref2 0.904 | locus YDR297W, strain sur2, stronger effect = lower value 0.984 | locus YDR318W, strain mcm21, stronger effect = lower value 1.03 | locus YDR334W, strain swr1, stronger effect = lower value 0.916 | locus YDR335W, strain msn5, stronger effect = lower value 0.959 | locus YDR388W, stronger effect = lower value 1.01 | locus YDR392W, strain spt3, stronger effect = lower value 1.02 | locus YDR502C, strain sam2, stronger effect = lower value 1.01 | locus YEL003W, strain gim4, stronger effect = lower value 0.973 | locus YEL037C, strain rad23, stronger effect = lower value 0.986 | locus YEL061C, strain CIN8 (second series), stronger effect = lower value 0.959 | locus YEL061C, strain CIN8, stronger effect = lower value 1 | locus YER015W, strain faa2, stronger effect = lower value 0.968 | locus YER016W, strain bim1, stronger effect = lower value 0.978 | locus YER110C, stronger effect = lower value 1.01 | locus YER111C, strain swi4, stronger effect = lower value 0.97 | locus YER155C, strain BEM2 (second series), stronger effect = lower value 0.967 | locus YER155C, strain BEM2, stronger effect = lower value 0.992 | locus YER167W, strain BCK2, stronger effect = lower value 1 | locus YFR010W, strain ubp6, stronger effect = lower value 0.978 | locus YGL078C, strain dbp3, stronger effect = lower value 0.998 | locus YGL086W, strain mad1, stronger effect = lower value 1 | locus YGL167C, strain pmr1, stronger effect = lower value 0.968 | locus YGL173C, strain kem1, stronger effect = lower value 0.995 | locus YGL227W, strain vid30, stronger effect = lower value 0.971 | locus YGL240W, strain doc1, stronger effect = lower value 0.983 | locus YGL248W, strain PDE1, stronger effect = lower value 1 | locus YGL253W, strain hxk2, stronger effect = lower value 0.973 | locus YGR078C, strain PAC10, stronger effect = lower value 1 | locus YGR135W, strain pre9, stronger effect = lower value 1.03 | locus YGR252W, strain gcn5, stronger effect = lower value 1.01 | locus YHR013C, strain ard1, stronger effect = lower value 1.01 | locus YHR027C, strain rpn1, stronger effect = lower value 0.984 | locus YHR030C, strain SLT2, stronger effect = lower value 1.01 | locus YHR079C, strain IRE1 (second series), stronger effect = lower value 1.02 | locus YHR079C, strain IRE1, stronger effect = lower value 1.06 | locus YHR094C, strain hxt1, stronger effect = lower value 0.997 | locus YHR129C, strain ARP1, stronger effect = lower value 0.998 | locus YHR142W, strain chs7, stronger effect = lower value 0.997 | locus YHR200W, strain rpn10, stronger effect = lower value 1.01 | locus YIL066C, strain RNR3, stronger effect = lower value 1 | locus YIL073C, strain SPO22, stronger effect = lower value 1.05 | locus YIL125W, strain kgd1, stronger effect = lower value 0.994 | locus YIR030C, strain dcg1, stronger effect = lower value 1 | locus YJL092W, strain hpr5, stronger effect = lower value 0.996 | locus YJL095W, strain BCK1 (second series), stronger effect = lower value 0.978 | locus YJL095W, strain BCK1, stronger effect = lower value 1.01 and 0.995 | locus YJL115W, strain asf1, stronger effect = lower value 0.951 | locus YJL129C, strain trk1, stronger effect = lower value 0.956 | locus YJL134W, strain LCB3, stronger effect = lower value 1 | locus YJL154C, strain vps35, stronger effect = lower value 0.961 | locus YJL164C, strain tpk1, stronger effect = lower value 0.993 | locus YJL166W, strain qcr8, stronger effect = lower value 0.994 | locus YJL168C, strain set2, stronger effect = lower value 1.01 | locus YJL187C, strain SWE1 (second series), stronger effect = lower value 1 | locus YJR043C, strain POL32, stronger effect = lower value 0.979

From PubChem BioAssay AID1159580 (chemical genetic matrix, 2015)
